Laboratory results from PubChem BioAssay (EPA / NIEHS).
Values joined by “and” are separate entries in the source; they are usually repeats but may differ in a detail not shown here. Equal values may be shown once. Some compounds were tested as several samples or in several runs, with calls that do not always agree. Active and inactive are the calls of the source. Rule for the calls: active = hit-call score of the fitted dose curve at least 0.9, where 1 is the maximum; inactive = score below 0.9.

Experiments:
[1] = BSK_CASM3C_Proliferation: Cell Proliferation Assessment in the BioMAP Diversity Plus: CASM3C Assay (AID 2283047); conditions: primary human coronary artery smooth muscle cells;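 note: sulforhodamine B total protein stain as relative cell number at 560 nm; sub-confluent cells exposed 48 h before staining; fitted both ways against DMSO so gain or loss of cell number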
[2] = read-out: Monokine induced gamma interferon (MIG), CXCL9 (gene 4283); assay: BSK_CASM3C_MIG: BioMAP Diversity Plus: CASM3C Assay for Monokine induced gamma interferon (MIG) Biomarker Activity (AID 2283048); conditions: primary human coronary artery smooth muscle cells; actives raise or lower the signal;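 note: MIG protein level measured by ELISA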
[3] = read-out: serum amyloid A (SAA), SAA1 (gene 6288); assay: BSK_CASM3C_SAA: BioMAP Diversity Plus: CASM3C Assay for serum amyloid A (SAA) Biomarker Activity (AID 2283049); conditions: primary human coronary artery smooth muscle cells; actives raise or lower the signal
[4] = BSK_CASM3C_SRB: Viability Assessment in the BioMAP Diversity Plus: CASM3C Assay (AID 2283050); conditions: primary human coronary artery smooth muscle cells;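 note: cells exposed to compound for 24 h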
[5] = read-out: Thrombomodulin, THBD (gene 7056); assay: BSK_CASM3C_Thrombomodulin: BioMAP Diversity Plus: CASM3C Assay for Thrombomodulin Biomarker Activity (AID 2283051); conditions: primary human coronary artery smooth muscle cells; actives raise or lower the signal;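 note: thrombomodulin protein level measured by ELISA 24 h after dosing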
[6] = read-out: Tissue Factor, F3 (gene 2152); assay: BSK_CASM3C_TissueFactor: BioMAP Diversity Plus: CASM3C Assay for Tissue Factor Biomarker Activity (AID 2283052); conditions: primary human coronary artery smooth muscle cells; actives raise or lower the signal;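 note: cell surface tissue factor protein level read by ELISA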
[7] = read-out: Interferon-gamma inducible Protein 10 (IP10), CXCL10 (gene 3627); assay: BSK_hDFCGF_IP10: BioMAP Diversity Plus: hDFCGF Assay for Interferon-gamma inducible Protein 10 (IP10) Biomarker Activity (AID 2283053); conditions: primary human foreskin fibroblasts; actives raise or lower the signal
Method in brief: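 ELISA read-out of IP-10 (CXCL10) from primary human skin fibroblasts, 24 h after compound addition. Gain or loss of signal versus DMSO baseline, bidirectional curve fitting.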

[8] = read-out: Urokinase-type plasminogen activator receptor (uPAR), PLAUR (gene 5329); assay: BSK_CASM3C_uPAR: BioMAP Diversity Plus: CASM3C Assay for Urokinase-type plasminogen activator receptor (uPAR) Biomarker Activity (AID 2283054); conditions: primary human coronary artery smooth muscle cells; actives raise or lower the signal;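 note: cell-surface uPAR protein level quantified by ELISA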
[9] = read-out: Vascular cell adhesion molecule 1 (VCAM1), VCAM1 (gene 7412); assay: BSK_CASM3C_VCAM1: BioMAP Diversity Plus: CASM3C Assay for Vascular cell adhesion molecule 1 (VCAM1) Biomarker Activity (AID 2283055); conditions: primary human coronary artery smooth muscle cells; actives raise or lower the signal;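 note: VCAM-1 protein level quantified by ELISA on the cells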
[10] = read-out: Collagen III, COL3A1 (gene 1281); assay: BSK_hDFCGF_CollagenIII: BioMAP Diversity Plus: hDFCGF Assay for Collagen III Biomarker Activity (AID 2283056); conditions: primary human foreskin fibroblasts; actives raise or lower the signal
Method in brief: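 Cells: human foreskin fibroblasts, primary. Dosing followed by 24 h incubation, then ELISA for collagen III. Both increases and decreases scored relative to DMSO.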

[11] = read-out: Epidermal growth factor receptor (EGFR), EGFR (gene 1956); assay: BSK_hDFCGF_EGFR: BioMAP Diversity Plus: hDFCGF Assay for Epidermal growth factor receptor (EGFR) Biomarker Activity (AID 2283057); conditions: primary human foreskin fibroblasts; actives raise or lower the signal
Method in brief: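 ELISA readout of EGFR on human dermal fibroblasts (primary foreskin cells), 24 h post-dosing; bidirectional curve fit vs DMSO baseline, gain or loss of signal scored.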

[12] = read-out: Macrophage colony-stimulating factor (MCSF), CSF1 (gene 1435); assay: BSK_hDFCGF_MCSF: BioMAP Diversity Plus: hDFCGF Assay for Macrophage colony-stimulating factor (MCSF) Biomarker Activity (AID 2283060); conditions: primary human foreskin fibroblasts; actives raise or lower the signal
Method in brief: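 M-CSF levels, determined by ELISA, are taken at 24 h after dosing human skin fibroblasts. Responses in either direction are fitted with DMSO serving as the baseline.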

[13] = BSK_hDFCGF_SRB: Viability Assessment in the BioMAP Diversity Plus: hDFCGF Assay (AID 2283061); conditions: primary human foreskin fibroblasts;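 note: cells exposed to compound for 24 h before the read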
Method in brief: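 Cells were dosed with test chemical, cultured 24 h, fixed with 10% TCA, then stained with 0.1% SRB and read at 560 nm. The fibroblasts were human foreskin primary cells, and DMSO served as baseline.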

[14] = read-out: TIMP metallopeptidase inhibitor 1 (TIMP1), TIMP1 (gene 7076); assay: BSK_hDFCGF_TIMP1: BioMAP Diversity Plus: hDFCGF Assay for TIMP metallopeptidase inhibitor 1 (TIMP1) Biomarker Activity (AID 2283062); conditions: primary human foreskin fibroblasts; actives raise or lower the signal
Method in brief: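 Fibroblasts from human foreskin are treated with test chemical and harvested at 24 h. TIMP-1 is quantified by ELISA, and gain or loss of signal is scored against DMSO.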

[15] = read-out: Monokine induced gamma interferon (MIG), CXCL9 (gene 4283); assay: BSK_hDFCGF_MIG: BioMAP Diversity Plus: hDFCGF Assay for Monokine induced gamma interferon (MIG) Biomarker Activity (AID 2283063); conditions: primary human foreskin fibroblasts; actives raise or lower the signal
Method in brief: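 MIG signal, determined by ELISA, reflects 24 h chemical exposure of human skin primary fibroblasts. DMSO serves as negative control and baseline.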

[16] = read-out: Matrix Metallopeptidase 1 (MMP1), MMP1 (gene 4312); assay: BSK_hDFCGF_MMP1: BioMAP Diversity Plus: hDFCGF Assay for Matrix Metallopeptidase 1 (MMP1) Biomarker Activity (AID 2283064); conditions: primary human foreskin fibroblasts; actives raise or lower the signal
Method in brief: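 MMP1 levels quantified by ELISA 24 h after dosing human dermal fibroblast cultures, with parallel SRB total-protein staining for overt cytotoxicity. Data fitted in both directions against DMSO baseline.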

[17] = read-out: Vascular cell adhesion molecule 1 (VCAM1), VCAM1 (gene 7412); assay: BSK_hDFCGF_VCAM1: BioMAP Diversity Plus: hDFCGF Assay for Vascular cell adhesion molecule 1 (VCAM1) Biomarker Activity (AID 2283065); conditions: primary human foreskin fibroblasts; actives raise or lower the signal;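 for AC50: VCAM-1 protein level quantified by ELISA after 24 h chemical exposure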
Method in brief: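 Cells are dosed, cultured for 24 h, then VCAM-1 is quantified by ELISA; signal increases and decreases are both fitted relative to DMSO.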

[18] = read-out: Plasminogen activator inhibitor-1 (PAI1), SERPINE1 (gene 5054); assay: BSK_hDFCGF_PAI1: BioMAP Diversity Plus: hDFCGF Assay for Plasminogen activator inhibitor-1 (PAI1) Biomarker Activity (AID 2283066); conditions: primary human foreskin fibroblasts; actives raise or lower the signal
Method in brief: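 ELISA readout of PAI-1 from primary human skin fibroblast cultures, 24 h after compound addition. Gain or loss of signal was fitted bidirectionally against DMSO baseline.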

[19] = read-out: Intercellular Adhesion Molecule 1 (ICAM1), ICAM1 (gene 3383); assay: BSK_KF3CT_ICAM1: BioMAP Diversity Plus: KF3CT Assay for Intercellular Adhesion Molecule 1 (ICAM1) Biomarker Activity (AID 2283067); conditions: primary human keratinocytes with fibroblasts; actives raise or lower the signal
Method in brief: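 Dose the keratinocyte/fibroblast co-culture, wait 24 h, measure ICAM-1 by ELISA, then fit increases or decreases against DMSO. Cytotoxicity is checked in parallel cultures by SRB total-protein staining.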

[20] = read-out: Interferon-gamma inducible Protein 10 (IP10), CXCL10 (gene 3627); assay: BSK_KF3CT_IP10: BioMAP Diversity Plus: KF3CT Assay for Interferon-gamma inducible Protein 10 (IP10) Biomarker Activity (AID 2283068); conditions: primary human keratinocytes with fibroblasts; actives raise or lower the signal
Method in brief: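 ELISA read-out of IP-10 after 24 h chemical dosing of human skin primary co-culture (keratinocytes, foreskin fibroblasts). Gain or loss of signal relative to DMSO, bidirectional curve fit.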

Measured: AC50

Nc1ccc(N)c(Cl)c1
active: [1] 28.7 µM | [2] 6.03 µM | [4] 16.1 µM | [5] 2.9 µM and 3.08 µM | [6] 1.13 µM | [7] 16 µM and 20.2 µM | [9] 27.2 µM and 11.1 µM | [10] 28.4 µM | [11] 21.4 µM | [12] 14.9 µM and 16.5 µM | [13] 32.3 µM and 32.1 µM | [14] 34.2 µM | [15] 17.2 µM and 17.5 µM | [16] 34.5 µM and 33 µM | [17] 13 µM and 17.1 µM | [18] 26.4 µM and 31.4 µM
inactive: [2] | [3] | [4] | [6] | [8] | [10] | [11] | [14] | [19] | [20]

CO[Si](OC)(OC)c1ccccc1
inactive: all assays above

COc1ccc2nc(N)sc2c1
inactive: all assays above

C=CCOc1c(Br)cc(Br)cc1Br
active: [1] 29.5 µM | [3] 20 µM | [4] 30.4 µM | [6] 16.9 µM | [7] 35.5 µM | [8] 33.5 µM | [9] 32.3 µM | [10] 20 µM | [12] 12.5 µM | [13] 25.7 µM | [14] 8.19 µM | [15] 20 µM | [16] 30.3 µM | [17] 33.1 µM | [18] 20 µM | [19] 30.7 µM | [20] 38.9 µM
inactive: [2] | [5] | [11]

C=C[Si](OC(C)=O)(OC(C)=O)OC(C)=O
active: [10] 3.16 µM
inactive: [1] | [2] | [3] | [4] | [5] | [6] | [7] | [8] | [9] | [10] | [11] | [12] | [13] | [14] | [15] | [16] | [17] | [18] | [19] | [20]

c1ccc(-c2ccccn2)nc1
inactive: all assays above

CCO[Si](C)(OCC)OCC
inactive: all assays above

O=Nc1ccc(O)cc1
inactive: all assays above

CN1C(=O)N(C)C(O)C1O (stereo not drawn)
inactive: [1] | [2] | [3] | [4] | [5] | [6] | [7] | [8] | [9] | [10] | [11] | [12] | [13] | [14] | [15] | [16] | [17] | [18] | [19] | [20]
active: [9] 0.179 µM
